Experimental data as given in PubChem BioAssay (Tox21).
“And” between values parts separate entries of the source, which are not always exact repeats. Equal entries are not always repeated. Records with an inconclusive call do not appear. Entries that show only a call come without a potency. Some structures have more than one record in an assay (separate samples or runs), and their calls can disagree. The source made the active and inactive calls. Unless noted, calls follow the shape of the dose curve; as a rule, active = well fitted curve in the direction sought with a large enough effect in the repeat runs; inconclusive = weak or mixed curves; inactive = no such curve, though single readings can be large; an effect the other way counts as inactive or inconclusive.

What was measured:
[1] = qHTS assay to identify small molecule agonists of the RXR signaling pathway - cell viability counter screen (AID 1159529); also: nearly all actives have a fitted effect of over 50% in size; also: potency is read from the fitted curve at half-maximal effect
How it was run: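 Tox21 10K compounds were tested for cytotoxicity against GeneBLAzer RXR-alpha HEK 293T cells grown in 2% charcoal-stripped FBS. Exposure lasted 16 hr at 37 C, 5% CO2; viability read by CellTiter-Glo luminescence.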

[2] = qHTS assay to identify small molecule antagonists of the retinoid acid receptor (RAR) signaling pathway - cell viability counter screen (AID 1159551); also: nearly all actives have a fitted effect of over 35% in size
How it was run: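 Measured by luminescent ATP detection, viability reflects C3RL4 cells treated 6 h at 37 C with test chemicals in the presence of 1 uM (final) retinol.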

[3] = qHTS assay to identify small molecule antagonists of the retinoic acid receptor (RAR) signaling pathway (AID 1159552; also: nearly all actives have a fitted effect of over 50% in size)
How it was run: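 Overnight-plated C3RL4 reporter cells get compound, then retinol to 1 uM final; plates sit 6 hr at 37 C, 5% CO2. A luciferase reagent is added and light output recorded after 30 min at room temperature.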

[4] = qHTS assay to identify small molecule antagonists of the estrogen related receptor (ERR) signaling pathway from Tox21 library - cell viability counter screen (AID 1224834); also: nearly all actives have a fitted effect of over 30% in size; also: potency is read from the fitted curve at half-maximal effect
How it was run: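 Seeded ERR cells were rested 6 h at 37 C/5% CO2 before compounds, positive and negative controls or DMSO were added. Incubation continued for 17.5 h, and viability was then quantified by CellTiter-Fluor fluorescence.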

[5] = target: Luciferin 4-monooxygenase (Photinus pyralis) (UniProt P08659); assay: qHTS assay to identify small molecule inhibitors of firefly luciferase (AID 1224835); also: nearly all actives have a fitted effect of over 25% in size; also: potency is read from the fitted curve at half-maximal effect
Chain of Luciferin 4-monooxygenase (Photinus pyralis) (P08659 whole entry, looked up): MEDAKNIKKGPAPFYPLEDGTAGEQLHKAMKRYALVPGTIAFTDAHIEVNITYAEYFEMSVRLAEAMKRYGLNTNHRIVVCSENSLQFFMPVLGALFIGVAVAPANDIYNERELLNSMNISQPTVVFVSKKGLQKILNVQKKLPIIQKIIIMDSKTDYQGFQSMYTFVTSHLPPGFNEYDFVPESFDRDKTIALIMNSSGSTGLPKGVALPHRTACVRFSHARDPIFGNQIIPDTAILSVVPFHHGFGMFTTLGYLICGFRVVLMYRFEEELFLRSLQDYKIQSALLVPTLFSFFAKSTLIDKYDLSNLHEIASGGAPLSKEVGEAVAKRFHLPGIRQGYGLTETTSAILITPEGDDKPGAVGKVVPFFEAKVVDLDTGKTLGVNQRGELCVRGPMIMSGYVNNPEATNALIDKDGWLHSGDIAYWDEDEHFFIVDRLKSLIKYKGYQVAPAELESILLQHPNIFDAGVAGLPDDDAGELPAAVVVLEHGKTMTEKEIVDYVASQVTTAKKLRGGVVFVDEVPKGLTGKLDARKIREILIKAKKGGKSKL
How it was run: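 Inhibition of purified Photinus luciferase is measured by luminescence. Substrate levels (D-luciferin, ATP) sit at their KM values. Each compound is tested in a concentration series.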

[6] = qHTS assay to identify small molecule agonists of the constitutive androstane receptor (CAR) signaling pathway - cell viability counter screen (AID 1224836); also: nearly all actives have a fitted effect of over 45% in size; also: potency is read from the fitted curve at half-maximal effect
How it was run: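 Fluorescence from CellTiter-Fluor indicates live cells after 23 h exposure. The human hepatoma line expresses hCAR and a CYP2B6-2.2kb reporter. Incubation medium contains 0.75 uM PK11195 (final).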

[7] = qHTS assay to identify small molecule antagonists of the constitutive androstane receptor (CAR) signaling pathway - cell viability counter screen (AID 1224837); also: nearly all actives have a fitted effect of over 45% in size; also: potency is read from the fitted curve at half-maximal effect
How it was run: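 To flag cytotoxic false antagonists, HepG2 hCAR/CYP2B6-2.2kb cells were treated 23 hr with 15-concentration compound series and 50 nM CITCO at 37 C/5% CO2; CellTiter-Fluor fluorescence was the measured end point.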

[8] = target: Nuclear receptor subfamily 1 group I member 3 (Homo sapiens) (UniProt Q14994); assay: qHTS assay to identify small molecule antagonists of the constitutive androstane receptor (CAR) signaling pathway (AID 1224838);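 also: HepG2 cells stably expressing hCAR with CYP2B6 luciferase reporter stimulated by CITCO; nearly all actives have a fitted effect of over 40% in size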; also: potency is read from the fitted curve at half-maximal effect
Chain of Nuclear receptor subfamily 1 group I member 3 (Homo sapiens) (Q14994 whole entry, looked up): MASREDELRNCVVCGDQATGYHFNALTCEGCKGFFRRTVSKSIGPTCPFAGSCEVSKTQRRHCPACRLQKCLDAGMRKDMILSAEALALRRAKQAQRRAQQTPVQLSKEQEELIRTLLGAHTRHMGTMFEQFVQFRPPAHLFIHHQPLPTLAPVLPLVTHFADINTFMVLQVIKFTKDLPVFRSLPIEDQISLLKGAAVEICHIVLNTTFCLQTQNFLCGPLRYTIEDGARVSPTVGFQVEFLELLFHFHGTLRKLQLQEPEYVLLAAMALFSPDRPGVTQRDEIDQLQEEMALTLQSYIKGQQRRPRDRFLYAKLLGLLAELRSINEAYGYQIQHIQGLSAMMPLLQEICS
How it was run: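 Human hepatoma HepG2 cells expressing hCAR and a CYP2B6 promoter (2.2 kb) luciferase construct; compound titration (15 points) with 50 nM CITCO final, 24 h at 37 C/5% CO2; luminescence via ONE-Glo after 30 min at room temperature.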

[9] = target: Nuclear receptor subfamily 1 group I member 3 (Homo sapiens) (UniProt Q14994); assay: qHTS assay to identify small molecule agonists of the constitutive androstane receptor (CAR) signaling pathway (AID 1224839); also: nearly all actives have a fitted effect of over 15% in size; also: potency is read from the fitted curve at half-maximal effect
How it was run: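 Stable hCAR/CYP2B6-2.2kb HepG2 line in DMEM with 10% FBS; compounds (15 concentrations) and 0.75 uM PK11195 final, 24 h at 37 C/5% CO2, then ONE-Glo luminescence after 30 min.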

[10] = qHTS assay to identify small molecule antagonists of the estrogen related receptor signaling pathway with the pleiotropic PPARgamma coactivator (PGC) from Tox21 10K library (AID 1224841; call rule not given here; also: actives are mostly falling curves and most rising ones were filed inactive; nearly all actives have a fitted effect of over 50% in size; also: potency is read from the fitted curve at half-maximal effect)
How it was run: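 Test chemicals dissolved in DMSO were applied to pre-incubated (6 h) PGC/ERR cells at 2,000 cells/well for an 18 h, 37 C treatment; reporter luminescence was then read using One-Glo.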

[11] = qHTS assay to identify small molecule agonists of the estrogen related receptor signaling pathway with the pleiotropic PPARgamma coactivator (PGC) from Tox21 10K library (AID 1224842); also: nearly all actives have a fitted effect of over 15% in size; also: potency is read from the fitted curve at half-maximal effect
How it was run: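 Luminescence from One-Glo (30 min, room temperature) measured after PGC/ERR cells had 18 h at 37 C with pinned compound (23 nL in DMSO). Cells had been seeded at 2,000 per well and pre-incubated 6 h.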

[12] = qHTS assay to identify small molecule agonists of the retinoic acid receptor (RAR) signaling pathway (AID 1159553); also: potency is read from the fitted curve at half-maximal effect
How it was run: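 6 hr compound exposure (DMSO vehicle) of overnight-plated C3RL4 RARE-luc cells at 37 C; luminescence quantified after 30 min RT with luciferase reagent.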

[13] = qHTS assay to identify small molecule antagonists of the estrogen related receptor signaling pathway with the pleiotropic PPARgamma coactivator (PGC) from Tox21 10K library - cell viability counter screen (AID 1224840; active = well fitted cell-killing curve with a large enough effect in the repeat runs, not every such curve was filed as active; also: nearly all actives have a fitted effect of over 40% in size; also: potency is read from the fitted curve at half-maximal effect)
How it was run: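 Seeded PGC/ERR cells (2,000/well, 6 h, 37 C/5% CO2) get compound by pin tool; 17.5 h incubation at 37 C; CellTiter-Fluor added, 30 min, fluorescence measured.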

[14] = qHTS assay to identify small molecule antagonists of the estrogen related receptor (ERR) signaling pathway - cell viability counter screen (AID 1224818); also: potency is read from the fitted curve at half-maximal effect
How it was run: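 Compounds dissolved in DMSO were applied to ERR cells seeded at 2,000 per well 6 h earlier. Cell viability followed 17.5 h later via 30-min CellTiter-Fluor fluorescence.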

[15] = qHTS assay to identify small molecule antagonists of the estrogen related receptor signaling pathway with the pleiotropic PPARgamma coactivator (PGC) cell viability counter screen (AID 1224822; also: potency is read from the fitted curve at half-maximal effect)
How it was run: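 Counter screen for cell viability: PGC/ERR cells, 6 h pre-incubation after plating, 17.5 h compound exposure at 37 C, fluorescence from CellTiter-Fluor after 30 min.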

Row | Structure (SMILES) | Potency [1] | Potency [2] | Potency [3] | Potency [4] | Potency [5] | Potency [6] | Potency [7] | Potency [8] | Potency [9] | Potency [10] | Potency [11] | Potency [12] | Potency [13] | Potency [14] | Potency [15]
1 | c1cc(N(CC2CO2)CC2CO2)ccc1OCC1CO1 (stereo not given) | inactive | inactive | inactive | 48.6 µM (active) | inactive | 61.1 µM (active) | 54.5 µM (active) | 68.6 µM (active) | inactive | inactive | 9.7 µM (active) | – | – | – | –
2 | O=C(Nc1ccc([N+](=O)[O-])cc1Cl)c1cc(Cl)ccc1O | – | – | inactive | 3.86 µM (active) and 1.3 µM (active) | 399 nM (active) and 301 nM (active) | 6.86 µM (active) and 4.61 µM (active) | 5.45 µM (active) and 3.26 µM (active) | inactive and 4.11 µM (active) | 1.54 µM (active) and 820 nM (active) | – | – | 43.3 nM (active) and 82 nM (active) | 2.73 µM (active) | – | –
3 | COC(=O)C1=C(C)NC(C)=C(C(=O)OCCN(C)Cc2ccccc2)C1c1cccc([N+](=O)[O-])c1 (stereo not given) | 24.4 µM (active) | inactive | – | 27.1 µM (active) and 23.7 µM (active) | inactive | 48.3 µM (active) | 43 µM (active) and 23.7 µM (active) | inactive | – | – | – | – | 30.5 µM (active) and 26.6 µM (active) | 23.7 µM (active) | 23.7 µM (active)
4 | Cc1ccc(C(=O)c2cc(O)c(O)c([N+](=O)[O-])c2)cc1 | inactive | inactive | – | 43.3 µM (active) | 63.3 µM (active) and 34.7 µM (active) | 43.3 µM (active) | – | inactive | – | 30.6 µM (active) | inactive | – | 43.3 µM (active) and inactive | – | –
5 | CC(C)OC(=O)C(C)(C)Oc1ccc(C(=O)c2ccc(Cl)cc2)cc1 | inactive | – | inactive | inactive | 34.7 µM (active) | inactive | inactive | inactive | – | – | – | inactive | inactive | inactive | inactive
6 | Cc1cccc(N(C)C(=S)Oc2ccc3ccccc3c2)c1 | – | – | inactive | inactive | inactive | inactive | inactive | inactive | – | – | – | 2.43 µM (active) and 13.3 µM (active) | inactive | – | –
7 | O=C(c1ccc(OCCN2CCCCC2)cc1)c1c(-c2ccc(O)cc2)sc2cc(O)ccc12 | 27.5 µM (active) and 23.9 µM (active) | inactive | – | 30.7 µM (active) and 48.6 µM (active) and 18.8 µM (active) | – | – | – | inactive | inactive | – | – | – | 24.4 µM (active) and 30.6 µM (active) | – | –
8 | CN(C)C(=N)N=C(N)N | inactive | – | – | inactive | – | inactive | inactive | inactive | – | – | – | inactive | inactive | – | –
9 | O=C1OC2(c3cc(Br)c(O)c(Br)c3Oc3c2cc(Br)c(O)c3Br)c2c(Cl)c(Cl)c(Cl)c(Cl)c21 | inactive | – | – | 6.12 µM (active) and 18.6 µM (active) | 40 µM (active) and 24.2 µM (active) | 13.7 µM (active) and 37.1 µM (active) | 19.4 µM (active) and 33.1 µM (active) | inactive | – | 10.9 µM (active) | inactive | – | 4.86 µM (active) and 29.5 µM (active) | – | –
